DT40 TDP1 CPT: DT40-hTDP1 cell growth loss with CPT; Potency, µM (highest dose often 46.2 µM), usual class: inhibitors; chicken DT40 Tdp1-/-;hTDP1 cells + 20 nM CPT, ATP luminescence, 48 h; 12% of 420,000 active; note: nearly all actives have a fitted effect of over 55% in size
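Chicken DT40 Tdp1-/- cells stably complemented with human TDP1 were seeded at 400 cells/well in medium containing 20 nM camptothecin, exposed to pin-transferred compounds, and grown at 37 °C for at least 48 hr. Viability was read as ATP luminescence.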
IL-1B inflam inh: blocks inflammasome-driven IL-1 beta release; 4.7% of 360,000 active; THP-1 LPS/ATP IL-1B secretion, AlphaLISA, 16 h; stronger effect = lower value; activity change, % at 57.5 µM; in the data active = activity change below about -50%; inconclusive = mostly about -30% to -49%
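THP-1 cells pretreated 1 hr with compounds (up to 57.5 uM final), then stimulated with LPS (250 ng/mL final) plus ATP (1.25 mM final); secreted IL-1B measured by AlphaLISA after 16 hr, decreased signal indicating inhibition.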
TDP1 cell noCPT: qHTS for Inhibitors of human tyrosyl-DNA phosphodiesterase 1 (TDP1): qHTS in cells in absence of CPT; DT40 Tdp1-/- hTDP1 cells, no CPT, ATP luminescence, 48 h; Potency, µM (highest dose often 46.2 µM), actives largely listed as inhibitors; 15% of 420,000 active; AID 686978, 2013; note: nearly all actives have a fitted effect of over 55% in size
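Seeded 400 DT40-hTDP1 cells/well (vehicle DMSO, no 20 nM CPT); pinned compounds; ≥48 hr at 37 °C; CellTiter-Glo luminescence as viability measure.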
DRD3 agonist: D3 dopamine receptor (human) agonism | P35462 | D3R DiscoveRx beta-arrestin cells, luminescence, 90 min | max activation, % | 0.58% of 410,000 active | AID 652048; in the data active = max activation above about 30%
Target sequence (P35462 whole entry, looked up): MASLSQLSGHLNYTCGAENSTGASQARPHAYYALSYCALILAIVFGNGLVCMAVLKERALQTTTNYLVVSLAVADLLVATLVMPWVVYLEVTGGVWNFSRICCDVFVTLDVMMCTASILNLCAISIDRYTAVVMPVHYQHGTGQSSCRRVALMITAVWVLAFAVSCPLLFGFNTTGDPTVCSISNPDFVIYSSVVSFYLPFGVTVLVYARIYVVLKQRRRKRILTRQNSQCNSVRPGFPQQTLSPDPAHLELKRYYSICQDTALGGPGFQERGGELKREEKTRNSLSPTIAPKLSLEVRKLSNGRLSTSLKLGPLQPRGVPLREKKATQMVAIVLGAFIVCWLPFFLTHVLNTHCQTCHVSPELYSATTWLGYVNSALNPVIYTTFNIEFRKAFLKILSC
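Cells at 1500/well, incubated overnight, then treated with pinned compounds (dopamine as control) for 90 min at 37 degrees C. DiscoveRx reagent added for 30 - 60 minutes at room temperature; luminescence read.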
ClpP mod: qHTS Assay for Activators of ClpP | AID 651965, 2013 | purified B. subtilis ClpP, FRET peptide cleavage, 20 min | 1.9% of 340,000 active | Potency, µM (doses to about 57.5 µM); active = well fitted falling curve with a large enough effect; inconclusive = small, poorly fitted or top-dose-only effect; inactive = no such curve, though single readings can be large or run the other way; note: the source files actives as falling curves though it sought activators and does not explain the sign; nearly all actives have a fitted effect of over 65% in size
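ClpP 10 microg/mL final, pH 8 Tris/KCl buffer with BSA, glycerol, Tween-20; compound pinned in; FRET-FV substrate; RT 20 min; Ex320/Em430; ΔFRET vs ADEP 5.8 microM, DMSO, no enzyme.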
D3 antag: D3 dopamine receptor (human) antagonism | AID 652054 | 2.5% of 360,000 active | D3R cells, DiscoveRx beta-arrestin luminescence, antagonist mode; stronger effect = lower value | P35462 | max response, negative = inhibition, %; in the data active = max response below about -50%; inconclusive = no clear call, values can overlap the other calls
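Cells expressing the human receptor were seeded at 1500 cells/well, incubated overnight at 37 degrees C in 5% CO2, then exposed to library compounds with dopamine controls for 90 minutes at 37 degrees C before luminescent detection.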
Large screens that a line does not name were inactive. Only some compounds are listed: those with a hit (about 21% of all), similar ones and a draw of the others. Unless noted, calls come from the whole dose curve; as a rule, active = well fitted inhibition curve with a large enough effect; inconclusive = small, poorly fitted or top-dose-only effect; inactive = flat fitted curve, though single readings scatter.

Nc1cc(Cl)ccc1C(=O)OCC(=O)NC1CCCCCCC1	DT40 TDP1 CPT inconclusive, D3 antag inconclusive
COc1ccccc1C(=O)N1CCN(c2nc3cc(C)c(C)cc3cc2C#N)CC1	DT40 TDP1 CPT 18µM, IL-1B inflam inh -67, TDP1 cell noCPT 16µM, ClpP mod inconclusive
COc1ccc(C(CC(=O)N2CCCCC2)c2c(OC)cc(OC)c3c(-c4ccccc4)cc(=O)oc23)cc1 (configuration not stated)	DT40 TDP1 CPT inconclusive, TDP1 cell noCPT inconclusive, ClpP mod inconclusive
CCS(=O)(=O)N1CC(=O)N(c2ccccc2C)C(C)(C(=O)NC2CCCCC2)C1 (configuration not stated)	none (no result: IL-1B inflam inh, D3 antag)
c1ccc(OCc2nc3ccccc3[nH]2)cc1	DT40 TDP1 CPT inconclusive
O=C(NCCO)c1cccc2c1C(=O)c1ccccc1-2	TDP1 cell noCPT inconclusive
Nc1ccc2nn(-c3cccc4ccccc34)nc2c1	DT40 TDP1 CPT 12µM, TDP1 cell noCPT 16µM, ClpP mod inconclusive, D3 antag inconclusive
COc1ccccc1NC(=S)N1CCn2cccc2C1c1cccnc1 (configuration not stated)	none (no result: ClpP mod)
Cc1cc2oc(C(=O)Nc3cccnc3)c(C)c2cc1C	ClpP mod inconclusive
NC(Cc1ccc(Cl)cc1)c1csc(Nc2cc(Oc3ccccc3)ncn2)n1 (configuration not stated)	IL-1B inflam inh -69, TDP1 cell noCPT inconclusive
FC(F)(F)c1cccc(Cc2noc(CN(Cc3ccccn3)CC3CCCO3)n2)c1 (configuration not stated)	DT40 TDP1 CPT 21µM, TDP1 cell noCPT 21µM
Cc1ccc(C(=O)c2cc([N+](=O)[O-])ccc2N2CCOCC2)c(C)c1	DT40 TDP1 CPT 0.82µM, TDP1 cell noCPT 0.92µM, ClpP mod inconclusive
O=C(CCl)NC(Cc1ccccc1)C(=O)OCC(=O)c1ccc(-c2ccccc2)cc1 (configuration not stated)	DT40 TDP1 CPT inconclusive, IL-1B inflam inh -86, TDP1 cell noCPT inconclusive
COc1cccc(NC(=O)c2ccc(N3C(=O)C4CC=CCC4C3=O)cc2)c1 (configuration not stated)	TDP1 cell noCPT inconclusive
CC1=C(C#N)C(c2ccc3ncccc3c2)C(C#N)=C(C)N1	D3 antag -61
CCOc1ccc(S(=O)(=O)n2nc(C)c(S(=O)(=O)N3CCOCC3)c2C)cc1	none
CCc1ccc(CCC(=O)N2CCN(S(=O)(=O)c3ccc(Br)cc3)CC2)cc1	DT40 TDP1 CPT inconclusive, TDP1 cell noCPT 18µM
Cn1c(N)c(C(=O)COC(=O)/C=C/c2ccc(S(=O)(=O)N3CCOCC3)cc2)c(=O)n(C)c1=O	none
Cc1ccc(S(=O)(=O)N2CCOC23CCN(C(=O)c2cc(Cl)ccc2Cl)CC3)cc1	DT40 TDP1 CPT inconclusive, TDP1 cell noCPT inconclusive
CN(C)c1cccc(C(=O)OCCCC(=O)c2ccc(F)cc2)c1	none
O=C(CSc1nc2c([nH]c3ccccc32)c(=O)n1-c1ccc(Cl)cc1)N1CCOCC1	none (no result: IL-1B inflam inh, D3 antag)
O=S(=O)(Nc1ccc(F)cc1F)c1ccc(Br)s1	none (no result: IL-1B inflam inh, D3 antag)
Cc1ccc(NC(=O)n2ncc3c(C)cccc32)cc1F	none
CCOC(=O)c1cc2c(=O)n3ccccc3nc2n(C(C)C)c1=NC(=O)c1c(-c2c(F)cccc2Cl)noc1C	DT40 TDP1 CPT 8.2µM, TDP1 cell noCPT 8.2µM

Source: PubChem
